{
  "source": "PubChem BioAssay AID2401",
  "about": "(Southern Research Specialized Biocontainment Screening …, 2010)",
  "note": "About 530 (24%) of roughly 2,200 compounds were called active.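 How the source made its calls: active means inhibition above a set limit at one or more concentrations of the dose series; inactive means inhibition under that limit at every dose.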 Not all results are given here. Where a call stands in place of a potency, no number is given. Potency and affinity values are given separately.",
  "data": [
    {"assay": "S. Typhimurium nonspecific reporter signal inhibition – Salmonella Typhimurium, GFP fluorescence, counter-screen for PhoP regulon inhibitor project, dose response (AID 2401);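 further: S. typhimurium with Mg-insensitive nmpC-GFP reporter grown at 10 µM Mg2+; drop in reporter fluorescence reflects general culture growth inhibition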", "conditions": "4 h; series mostly up to 150 µM", "values": [
      {"smiles": "CCCOC(=O)Oc1ccc2c(=O)c(Oc3cc(C)cc(C)c3)coc2c1", "outcome": "inactive"},
      {"smiles": "Cc1ccccc1NC(=S)NC1CCN(Cc2ccccc2)CC1", "outcome": "inactive"},
      {"smiles": "OC1(c2ccc3ccccc3c2)CCN(Cc2ccccc2)C1", "note": "(stereo not drawn)", "outcome": "inactive"},
      {"smiles": "O=C1c2cccc(OCC(=O)N3N=C(c4cccs4)CC3c3ccc(F)cc3)c2CCN1Cc1cccnc1", "note": "(stereo not drawn)", "outcome": "inactive"},
      {"smiles": "COc1ccc(O)c(/C=c2/sc3nc4cc(C)c(C)cc4n3c2=O)c1", "outcome": "inactive"},
      {"smiles": "Cc1ccc2c(CN3CCC(C)CC3)cc(=O)oc2c1", "outcome": "inactive"},
      {"smiles": "O=C(Cn1cnc2ccccc2c1=O)NCc1ccco1", "outcome": "inactive"},
      {"smiles": "CCn1nc(C(=O)OC(C(=O)c2c[nH]c3ccccc23)c2ccccc2)c2ccccc2c1=O", "note": "(stereo not drawn)", "outcome": "inactive"},
      {"smiles": "Cc1ccc(C)c(C(=O)NCc2ccncc2)c1", "outcome": "inactive"},
      {"smiles": "CCOC(=O)c1ccc(N2CCN(c3ccc(F)cc3)CC2)c(NC(=O)Nc2cccc(OC)c2)c1", "outcome": "inactive"},
      {"smiles": "CCN(CC)CCN(Cc1cc2cc3c(cc2[nH]c1=O)OCCO3)C(=O)NC1CCCCC1", "outcome": "inactive"},
      {"smiles": "N#Cc1c(-c2ccccc2)ccn(Cc2cccc(Cl)c2)c1=O", "outcome": "inactive"},
      {"smiles": "CSc1nnc(NC(=O)CCc2ccccc2)s1", "outcome": "inactive"},
      {"smiles": "O=C(CSc1nc(Nc2ccccc2)nc(N2CCOCC2)n1)Nc1ccc([N+](=O)[O-])cc1", "outcome": "inactive"},
      {"smiles": "O=C(Nc1cc(C(F)(F)F)ccc1Cl)C(NCc1ccccc1)c1ccccc1", "note": "(stereo not drawn)", "outcome": "inactive"},
      {"smiles": "O=C(NC1CCCC1)c1ccc(Cl)s1", "outcome": "inactive"},
      {"smiles": "O=C(NNc1nc(-c2ccccc2)cs1)c1ccccc1", "outcome": "inactive"},
      {"smiles": "COc1ccc(C2=Nc3cccc4cccc(c34)N2)cc1", "outcome": "inactive"},
      {"smiles": "CCN(CC)S(=O)(=O)c1ccc(C(=O)N2CCN=C2SCc2cccnc2)cc1", "outcome": "inactive"},
      {"smiles": "Cc1cc(C)n2c(SCC(=O)NCc3ccco3)nnc2n1", "outcome": "inactive"},
      {"smiles": "Cc1ccc2nc(-c3ccc(Br)o3)oc(=O)c2c1", "outcome": "inactive"},
      {"smiles": "NC1=NC(=Nc2ccc(Br)cc2)c2ccccc21", "outcome": "inactive"},
      {"smiles": "Cn1cnnc1SCC(=O)Nc1cccc(C(=O)O)c1", "outcome": "inactive"},
      {"smiles": "COc1ccc2nc(-c3ccccc3)cc(OC)c2c1", "outcome": "inactive"},
      {"smiles": "Nc1c(C(=O)Nc2ccc(F)cc2)sc2nc(-c3ccco3)ccc12", "outcome": "inactive"},
      {"smiles": "Cc1cccc(-n2c(N)cc(=O)[nH]c2=S)c1", "outcome": "inactive"},
      {"smiles": "COc1ccc(OCCSc2nnc(-c3ccc(OC)cc3)n2N)cc1", "outcome": "inactive"},
      {"smiles": "CCOC(=O)N1CCN(S(=O)(=O)c2ccc(C(=O)NNc3nc4c(C)cc(C)cc4s3)cc2)CC1", "outcome": "inactive"},
      {"smiles": "O=C(C(=O)N1CCc2ccccc2C1)N1CCc2ccccc2C1", "outcome": "inactive"},
      {"smiles": "O=C(Nc1ccc(S(=O)(=O)N2CCCC2)cc1)c1ccc(CN2CCc3ccccc3C2)cc1", "outcome": "inactive"},
      {"smiles": "Oc1ccc(NCc2ccccc2OCc2ccccc2F)cc1", "outcome": "inactive"},
      {"smiles": "c1ccc2c(c1)CCN(c1ncnc3c1[nH]c1ccccc13)C2", "outcome": "inactive"},
      {"smiles": "NC(=O)N1OCC2COc3ccc4ccccc4c3C21", "note": "(stereo not drawn)", "outcome": "inactive"},
      {"smiles": "Cc1ccc(NC(=O)COC(=O)C2(c3ccc(Cl)cc3)CCCC2)cc1", "outcome": "inactive"},
      {"smiles": "COc1ccc(/C=C(\\NC(=O)/C=C/c2ccco2)C(=O)NCCc2nc3ccccc3[nH]2)cc1", "outcome": "inactive"},
      {"smiles": "C=CCOc1ccccc1CNCCCN1CCOCC1", "outcome": "inactive"},
      {"smiles": "FC(F)(F)C1=CC(c2ccc(Br)cc2)=NCCN1", "outcome": "inactive"},
      {"smiles": "CCCCC(=O)NCCNC(=O)c1cc(OCC(F)(F)F)ccc1OCC(F)(F)F", "outcome": "inactive"},
      {"smiles": "CCOc1ccc2c(c1)nc(SCC(=O)c1ccc(Br)s1)n2C", "outcome": "inactive"},
      {"smiles": "Cc1ccc(-c2csc(=S)n2CC(=O)OCC(=O)NCc2ccco2)cc1", "outcome": "inactive"},
      {"smiles": "O=C(CCCOc1ccccc1)N1CCCc2ccccc21", "outcome": "inactive"},
      {"smiles": "Cc1ccc2c(c1)[nH]c1c(N3CCN(Cc4ccccc4)CC3)ncnc12", "outcome": "inactive"},
      {"smiles": "CCc1nc(SCC(=O)N2CCCc3ccccc32)c2oc3ccccc3c2n1", "outcome": "inactive"},
      {"smiles": "O=C(CN1CCN(Cc2ccccc2)CC1)c1c[nH]c2ccccc12", "outcome": "inactive"},
      {"smiles": "C/C(Nc1ccc(F)cc1)=C(/C#N)C(N)=O", "outcome": "inactive"},
      {"smiles": "CN(C)c1ccc(/C=N/c2cc(-c3ccccc3)nn2-c2ccccc2)cc1", "outcome": "inactive"},
      {"smiles": "CCC(CC)C(=O)NCCc1ccc(OC)cc1", "outcome": "inactive"},
      {"smiles": "CCOc1c(Br)cc(CNCc2cccs2)cc1OC", "outcome": "inactive"},
      {"smiles": "S=C(NCc1ccncc1)Nc1ccc(Cl)c(Cl)c1", "outcome": "inactive"},
      {"smiles": "O=C(NC(NC(=S)Nc1ccc(Cl)c(Cl)c1)C(Cl)(Cl)Cl)c1ccco1", "note": "(stereo not drawn)", "outcome": "inactive"},
      {"smiles": "Cc1ccsc1/C=N/NC(=O)Cn1cnc2ccccc21", "outcome": "inactive"},
      {"smiles": "Cc1cc(NC(=O)c2ccccc2-c2ccccc2)ccc1Br", "outcome": "inactive"},
      {"smiles": "CC1=CC2=NC(=O)/C(=C\\c3cc(C)n(-c4ccc(F)cc4)c3C)C(=N)N2O1", "outcome": "inactive"},
      {"smiles": "CC(=O)NCCOc1c(C)cc(S(N)(=O)=O)cc1C", "outcome": "inactive"},
      {"smiles": "O=C(NCCc1ccc(Cl)cc1)/C(=C/c1cccnc1)NC(=O)c1ccccc1", "outcome": "inactive"},
      {"smiles": "Cc1ccc(S(=O)(=O)N2CCC(C(N)=O)CC2)c(C)c1C", "outcome": "inactive"},
      {"smiles": "Cc1nc([N+](=O)[O-])c(Br)n1CC(=O)c1ccccc1", "outcome": "inactive"},
      {"smiles": "CC(=O)Nc1ccc(-n2nnnc2SCC(=O)Nc2cccc(NC(=O)c3ccco3)c2)cc1", "outcome": "inactive"},
      {"smiles": "COc1ccc(C(=O)Nc2cc(C)ccc2NC(=O)COc2ccccc2)cc1", "outcome": "inactive"},
      {"smiles": "C=CCn1c(SCC(=O)Nc2nnc(CC)s2)nnc1-c1cccnc1", "outcome": "inactive"},
      {"smiles": "Cc1ccc(C(=O)NCC(=O)NCC(=O)OCC(=O)c2ccc([N+](=O)[O-])cc2)cc1", "outcome": "inactive"},
      {"smiles": "CCc1ccccc1NC(=O)c1nnn(CC(=O)Nc2cccc(C)c2C)c1N", "outcome": "inactive"},
      {"smiles": "CC1CC(C)CN(CCCSc2ccccc2)C1", "note": "(stereo not drawn)", "outcome": "inactive"},
      {"smiles": "COc1cccc(NC(=O)CNC(=O)c2cccs2)c1", "outcome": "inactive"},
      {"smiles": "COCC(=O)N(Cc1ccco1)c1nnc(C2CCOC2)s1", "note": "(stereo not drawn)", "outcome": "inactive"},
      {"smiles": "Cc1ccc(C(C)C)cc1C(=O)CC1(O)C(=O)N(C)c2ccccc21", "note": "(stereo not drawn)", "outcome": "inactive"},
      {"smiles": "COC(=O)CSc1nc(SCc2ccccc2Cl)nc2c1CCCC2", "outcome": "inactive"},
      {"smiles": "CCOC(=O)c1[nH]c2ccccc2c1NC(=O)C(C)(C)C", "outcome": "inactive"},
      {"smiles": "COc1ccc2nc(Nc3nc4cc5c(cc4s3)OCCO5)sc2c1", "outcome": "inactive"},
      {"smiles": "NNc1nc2c(-c3cccc(C(F)(F)F)c3)nnn2c2ccccc12", "outcome": "inactive"},
      {"smiles": "COc1ccc2oc(=O)cc(C)c2c1", "outcome": "inactive"},
      {"smiles": "COc1cccc(C(=O)Oc2c(CN3CCOCC3)cc(Cl)c3cccnc23)c1", "outcome": "inactive"},
      {"smiles": "COc1ccccc1N1CCN(C(CNS(=O)(=O)c2ccccc2)c2cccnc2)CC1", "note": "(stereo not drawn)", "outcome": "inactive"}
    ]}
  ]
}
